Source: the supplement of paper PMC6555819

How the values were obtained:
Test in all cases: PBM binding z-score (relative to random genomic background probes); higher = stronger binding; sequences stand for … in GC…GCGATTGACAGCGTAGAATGAAGG
[1] = test system: PPARg:RXRa DBDmut IVT, anti-RXR (DBD mutation: RXRa K156A/R161A, NR concentration 270 nM, RXRa partner concentration 90 nM)
Outline: (§1)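 The probes on custom Agilent 4×180K protein-binding microarrays were double-stranded, with 34-nt variable regions bearing direct-repeat seeds, single-nucleotide variants, half-site ablations and random human genomic background sequences. Incubation lasted 1 h with ligand-free nuclear receptor dimers in PBS pH 7.4, 2% milk, 0.02% Triton X-100, 1 mM DTT, 0.2 mg/mL BSA and 0.4 mg/ml salmon testes DNA. Antibodies against each partner (one per run) detected bound dimers, and fluorescence scans were regression-normalized. Binding z-scores take the random background probes as reference.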

[2] = test system: PPARg:RXRa IVT, anti-PPARg (NR concentration 270 nM, RXRa partner concentration 90 nM)
Outline: as §1

[3] = test system: PPARg DBDmut:RXRa IVT, anti-PPARg (DBD mutation: PPARg1 K132A/R137A, NR concentration 270 nM, RXRa partner concentration 90 nM)
Outline: as §1

[4] = test system: PPARg DBDmut IVT, anti-PPARg (DBD mutation: PPARg1 K132A/R137A, NR concentration 270 nM)
Outline: as §1

[5] = test system: PPARg homodimer (NR concentration 180 nM)
Outline: as §1

[6] = test system: PXR:RXRa (NR concentration 270 nM, RXRa partner concentration 90 nM)
Outline: as §1

[7] = test system: PXR homodimer (NR concentration 270 nM)
Outline: as §1

[8] = test system: RARa:RXR (NR concentration 270 nM, RXRa partner concentration 90 nM)
Outline: as §1

[9] = test system: RARa homodimer (NR concentration 270 nM)
Outline: as §1

[10] = test system: RARb:RXRa (NR concentration 270 nM, RXRa partner concentration 90 nM)
Outline: as §1

Sequence	PBM binding z-score [1]	PBM binding z-score [2]	PBM binding z-score [3]	PBM binding z-score [4]	PBM binding z-score [5]	PBM binding z-score [6]	PBM binding z-score [7]	PBM binding z-score [8]	PBM binding z-score [9]	PBM binding z-score [10]
AGAATGAGGTTGAGATCAGGGAAACAGAATACAT	-0.749	-0.0669	0.897	0.0775	0.146	0.154	0.387	0.681	0.16	0.263
GCAAATAGGTAATACAAGGTGAAAGTCCGATTGT	3.46	2.55	0.642	0.68	0.192	0.778	0.202	1.44	0.308	0.635
ATCTCTAGGTAAACAAGTTCAGTGAATGCCGAAC	2.47	2.16	1.52	1.13	1.19	1.47	2.08	0.521	1.04	1.05
AGAACGAGGGCAATGAGTTTATAGCACGGGTGGC	3.6	2.75	0.304	-0.00705	-0.116	4.31	12.1	0.403	-0.186	2.44
CCTTACGGGTCACGAGGTTCTAGCACGACGAGCG	4.32	5.09	0.979	-0.156	2.86	4.06	-0.111	5.48	0.989	4.41
CCTACTTGGTCAAGGTCACACACGCTATAGGTAC	2.5	3.56	0.858	1.02	3.34	4.31	1.72	4.29	2.21	4.18
TCTAGTTGGTCAAAGGTTACACACTCGAAATGCG	3.09	4.81	1.41	2.3	3.48	3.45	1.04	4.79	2.25	2.88
ATATGTAGGTTAGCTGGGGTCATTCATACTAGGC	6.88	6.57	2.9	2.72	3.41	6.71	4.4	6.18	2.13	3.28
ACAAGCAGGCCAAGTTTGGGTCACTCAAACAAAG	0.823	1.59	-0.817	-0.239	-0.0252	0.706	-0.465	1.56	-0.485	2
TTTCGGAGGACACGAAGGTCAGAGCTTTCCAGAG	0.209	1.38	-0.89	-0.892	1.79	2.42	1.37	2.56	0.837	3.51
AATACAGGGTCACTAGGCCAGAGTCGGTACGAAT	4.04	5.73	1.74	1.6	2.69	3.08	0.172	4.13	1.14	4.1
GCAGATAGGTAATACAAGGTGAAAGTCCGATTGT	0.315	0.869	0.607	0.154	0.298	0.645	0.172	0.91	0.423	0.412
CGAACGAGGGAATGAGTTGATAGCAAATGCCGAT	-0.446	-0.487	-0.561	0.167	-0.451	-0.632	-0.33	-0.875	-0.143	-0.567
CCGACTGGGGCATACGGTTACCATAAGCCAGCCC	2.5	2.15	-0.604	-1.2	0.276	-0.401	-0.646	-0.126	-0.0238	0.496
CCTCGGAGAACAACAGGAGGTCAGAGCTGCCAGA	-0.197	-0.0712	-1.48	-1.85	1.77	1.71	0.361	2.04	0.98	2.01
ACTATTAGTAGAGACGAGGGCAACCGATAGGTTG	-0.0666	0.751	1.1	0.293	0.251	0.541	0.137	0.421	0.262	0.97
CAGCCTAGGTCAGCGCCAGTATAGGAGGAACGTT	1.84	1.37	-1.15	-0.469	0.899	0.373	-0.685	1.15	-0.632	3.71
AGTCATAGTTCAGGACGAGGTAACGTAAAGCACG	-0.922	0.674	0.901	0.714	0.947	1.13	0.0157	1.31	0.185	2.59
TCTTGTAGATCAAGCAGGTTAAGACAGCCTGAGT	1.59	0.85	0.703	0.0402	-0.449	0.414	0.135	0.668	-0.0996	0.151
CCTGCTAGGTCATGGTTAGCTAATCTACAGTATG	4.51	3.71	1.31	0.491	3.42	1.38	-0.137	2.44	-0.015	3.65
ACAGACAGGTGAGTGAAGCTAACTCAGCTGGACG	0.196	0.291	-0.859	-1.17	-1.1	-0.701	-0.552	-0.839	-0.721	0.276
AGAACGAGGCCACGCTGAGTTGATAGCAGAGTAG	3.08	2.31	0.24	0.0825	-0.457	-0.0371	-0.451	-0.283	-0.379	1.17
TCTTATAGGTAAACAGGTGAAAGTCCGTAAGTTA	4.87	4.49	1.36	1.34	1.19	0.753	0.655	0.981	0.803	0.791
TCTTGTAGATCAACAGGAGGTTAGGAAAGATCGA	1.53	0.599	0.272	0.48	-0.426	0.183	-0.275	0.125	0.162	0.117
